Laboratory results: PubChem BioAssay (NCATS)
Results filed as inconclusive are left out. Where a call stands in place of a potency, no number is given. The source made the active and inactive calls. Calls come from the whole dose curve; as a rule, active = well fitted cell-killing curve with a large enough effect; inconclusive = small, poorly fitted or top-dose-only effect; inactive = flat fitted curve, though single readings scatter.

Test: Identifying Small Molecule Inhibitors of Pancreatic Cancer Stem Cells (SN12C, Adherent) (AID 1259358);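 note: cell survival measured after 48 h of compound exposure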
Settings: viability/growth inhibition; series mostly up to 46.1 µM
Excerpt: Progenitor-like cancer cells, often referred to as cancer stem cells (CSC), are believed to be the drivers of therapeutic resistance and rapid recurrence. CSCs are postulated to reside in specific niches characterized by low oxygen tension, limited nutrient supply, and high redox load. Selectively targeting CSC, alone or in combination with cytotoxic agents, as a means to produce durable remissions is an appealing concept. Modeling these cells in in vitro setting is an important step in finding new therapies and/or targets. Multiple reports highlight that forcing cells in culture into 3-dimensionaly architectures (spheroids) re-establishes key progenitor-like transcriptional signatures. Pancreatic cancer is among the diseases with the most dismal outlook which is driven, largely, by recurance following front-line therapies. […] In hopes of deriving new insight into the targeting of these pancreatic CSCs we examined three established pancreatic cancer cell lines in cytotoxicity assays versus a collection of approved and investigational drugs. Importantly, we screened these lines as traditional monolayer (2D) and spheroid (3D) formats to gain an appreciation of agents with differential activity.
Multicellular tumor spheroids from Panc1, MiaPaCa-2, and the primary low-passage tissue culture line SB.06 were seeded in stem cell media (SCM) in nonadherent 6-well plates coated with hydrogel (Corning Life Sciences, Chelmsford, Mass) and pancreatic spheres generated for 14 days before screening. Cells were seeded into 1536-well solid-bottom white tissue culture treated Greiner Bio One Plates (789173-F) using a MultiDrop Combi (Thermofisher Scientific) dispenser and a small sterile cassette. One column was media alone to be used as a :"no cells" control. The plates were then covered with sterilized stainless steel gasketed lids from Kalypsys. After allowing cells to attach for 4 hours, 23 nL of test compound or control (negative control DMSO and positive control 9.2 uM Bortezomib-final) were added from a 1536-well polypropylene compound source plate to each well using a 1536 head pin tool from Kalypsys. Cells were then incubated for 48 hours at 37C, 95% relative humidity and 5% CO2. After 48 hours, plates were removed from the incubator and 3 uL of CellTiter-Glo (Promega) was added using an Aurora Flying Reagent Dispenser Bioraptor. Plates were incubated at room temperature for 10 minutes prior to reading the luminescence on the Viewlux (PerkinElmer). The relative luciferase units are used to calculate the percent activity using the activity of DMSO in the cells and no cells columns for normalization of no inhibition and full inhibition respectively.
Potency is the fitted concentration of half-maximal effect.

| Compound | Potency |
| --- | --- |
| Cc1cccc(Nc2nc(N[C@@H]3CCCC[C@H]3N)ncc2C(N)=O)c1 | 18.7 µM (active) |
| Cc1ccc(NC(=O)c2ccc(CN3CCN(C)CC3)cc2)cc1Nc1nc(-c2cccnc2)cs1 | inactive |
| Nc1ccc(-c2ccc3ncc4ccc(=O)n(-c5cccc(C(F)(F)F)c5)c4c3c2)cn1 | inactive |
| CCCCc1ccc(NS(=O)(=O)c2ccc(C)c(C(=O)N3CCN(c4cccc(C)c4C)CC3)c2)cc1 | inactive |
| CC(=O)NCCC(=O)N[C@@H](CCC(N)=O)C(=O)N[C@@H](CO)C(=O)N[C@@H](CCC(N)=O)C(=O)N[C@@H](CCC(N)=O)C(=O)N[C@H](C(=O)N[C@@H](Cc1ccccc1)C(=O)N[C@]1(C)CCCCCCC=CCCC[C@@](C)(C(=O)N[C@@H](CCC(N)=O)C(=O)N[C@@H](CC(N)=O)C(N)=O)NC(=O)[C@H](CC(C)C)NC(=O)[C@H](CC(C)C)NC(=O)[C@@H](CCCNC(=N)N)NC(=O)[C@H](Cc2c[nH]c3ccccc23)NC(=O)[C@H](CC(C)C)NC(=O)[C@H](CC(N)=O)NC1=O)[C@H](C)O | inactive |
| Cc1cc2c(cc1C1(c3ccc(C(=O)O)cn3)CC1)C(C)(C)CCC2(C)C | inactive |
| Cc1c(C(=O)Nc2ccc(N3C[C@@H](C)O[C@@H](C)C3)nc2)cccc1-c1ccc(OC(F)(F)F)cc1 | inactive |
| O=C(O)Cc1cccc(OCCCN(Cc2cccc(C(F)(F)F)c2Cl)CC(c2ccccc2)c2ccccc2)c1 | inactive |
| CCCCOCCOc1nc(-c2ccc(C(=O)O)c(F)c2)sc1C | inactive |
| O=C1C(CCC(O)c2ccc(F)cc2)C(c2ccc(O)cc2)N1c1ccc(F)cc1 (stereo not given) | inactive |
| NC(=O)c1ccc(N(C(N)=O)c2c(F)cccc2F)nc1-c1ccc(F)cc1F | inactive |
| OCCn1cc(-c2ccc3c(c2)CCC3=NO)c(-c2ccncc2)n1 | inactive |
| CN1C(=O)C(Cc2c[nH]c3ccccc23)NC1=S (stereo not given) | inactive |
| Cn1cc(-c2ccc3nnc(Sc4ccc5ncccc5c4)n3n2)cn1 | inactive |
| O=C(O)c1ccc(O)c2ncc(N3CCOCC3)cc12 | inactive |
| Cc1nn(Cc2ccccc2Cl)c(C)c1CN(C)CC(O)COc1ccc(Cl)cc1 (stereo not given) | inactive |
| CCOC(=O)[C@@H](N)CCC(=O)N[C@@H](CSCc1ccccc1)C(=O)N[C@@H](C(=O)OCC)c1ccccc1 | inactive |
| CCNC(=O)c1noc(-c2cc(C(C)C)c(O)cc2O)c1-c1ccc(CN2CCOCC2)cc1 | 0.0105 µM (active) |
| CCC(=O)N1CCN(c2ccc(-n3c(=O)ccc4cnc5ccc(-c6cnc7ccccc7c6)cc5c43)cc2C(F)(F)F)CC1 | 0.0372 µM (active) |
| C[C@@H](O[C@H]1OCCN(Cc2n[nH]c(=O)[nH]2)[C@@H]1c1ccc(F)cc1)c1cc(C(F)(F)F)cc(C(F)(F)F)c1 | 18.7 µM (active) |
| COc1cccc(OC)c1-c1cc(C(=O)NC2(C(=O)O)C3CC4CC(C3)CC2C4)nn1-c1ccnc2cc(Cl)ccc12 (stereo not given) | inactive |
| O=C(Nc1cccc(Cl)c1)Nc1ncc(CCNc2ncnc3ccsc23)s1 | inactive |
| COc1cc2nccc(Oc3ccc(NC(=O)Nc4cc(C)on4)c(Cl)c3)c2cc1OC | 16.6 µM (active) |
| CNC(=O)c1cc(COc2nnc(Nc3ccc(Cl)cc3)c3ccoc23)ccn1 | inactive |
| CN(C)CCCNC(=O)c1ccc(-c2cc(O)c3ncccc3c2)cc1 | inactive |
| COC(=O)Nc1ccc(-c2nc(N3CCOCC3)c3cnn(C4CCN(C(=O)OC)CC4)c3n2)cc1 | 0.264 µM (active) |
| CCC=CC[C@H]1C(=O)CC[C@@H]1CC(=O)OC | inactive |
| COc1cc2c(cc1OC)CC(=O)N(CCCN(C)C[C@H]1Cc3cc(OC)c(OC)cc31)CC2 | inactive |
| COc1nc(C)cnc1NS(=O)(=O)c1cccnc1-c1ccc(-c2nnco2)cc1 | inactive |
| CC(O)=C(C#N)C(=O)Nc1ccc(C(F)(F)F)cc1 | inactive |
